# This is part of a sample that, as a whole, favours compounds with a hit. Of some 83,000 tested, about 20% had one in any assay.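 For each line, cells grew in 96-well plates with the test compound present at a single concentration for 48 hours.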 A number with no mark means an inactive call. Activity calls are given as the source filed them. The calls were made as follows: active = growth percent below 10; inactive = the rest.
# Columns and labels:
# Test in all cases: NCI-60 one-dose screen, 48 h (100 = growth as untreated, 0 = no growth, -100 = all killed)
# Conditions in all cases: 10 µM unless noted
# SK-MEL-2 melanoma = system: SK-MEL-2 melanoma
# EKVX NSCLC = system: EKVX NSCLC
# SN12C renal = system: SN12C renal
# TK-10 renal = system: TK-10 renal
# ACHN renal = system: ACHN renal
# CAKI-1 renal = system: CAKI-1 renal
# A498 renal = system: A498 renal
# MOLT-4 leukemia = system: MOLT-4 leukemia
# CCRF-CEM leukemia = system: CCRF-CEM leukemia
# UO-31 renal = system: UO-31 renal
SMILES,growth (SK-MEL-2 melanoma),growth (EKVX NSCLC),growth (SN12C renal),growth (TK-10 renal),growth (ACHN renal),growth (CAKI-1 renal),growth (A498 renal),growth (MOLT-4 leukemia),growth (CCRF-CEM leukemia),growth (UO-31 renal) [%]
Cc1ccc(S(=O)(=O)n2cc(CNc3ccc(N4CCOCC4=O)cc3)c3ccccc32)cc1,102%,98.5%,84.3%,65.2%,46.7%,30.4%,-51.1% (active),82.7%,,
Cc1ccc(Nc2ccc(Nc3ccc(C)cc3)c3c2C(=O)c2cccc(O)c2C3=O)cc1,65.5%,91.6%,98%,137%,91%,104%,116%,104%,93.2%,
Cc1nn(-c2ccccc2)c(Cl)c1/C=C(/NC(=O)c1ccccc1)c1nc2ccccc2[nH]1,111%,94.4%,91.2%,106%,92.4%,84.1%,88.2%,79.9%,86.5%,
O=C(CSc1nnc(-c2ccc(NC(=O)c3cccnc3)cc2)o1)N[C@@H](Cc1ccc(O)cc1)C(=O)O,99.8%,110%,94.4%,106%,98.6%,92.4%,117%,99.8%,96.6%,
CC(=O)OC1CCC2(C)C(=CC3C4CCC(=O)C4(C)CCC32)C1 (stereo not drawn),93%,109%,96.4%,108%,101%,101%,154%,103%,,
Cc1cccc(NC(=O)N/C(N)=N/c2nc(C)c(C)s2)c1,43.7%,55.8%,57.6%,96.3%,63.4%,30.6%,20%,21.9%,53.5%,
O=C(NCCCNc1cc(-c2cn(-c3ccccc3)nc2-c2cccc(O)c2)ccn1)c1ccc(F)cc1,-8.95% (active),48.2%,55%,60.4%,51.7%,12.4%,29%,,22.3%,
O=C(Nc1ccccc1)Nc1cccc(Oc2nnc(Cl)c3ccccc23)c1,9.53% (active),30%,53.7%,25.3%,33.9%,84.4%,49.2%,,47.6%,
NCCCNc1nc2ccccc2c2c(=O)c3cccc(Cl)c3sc12,99.4%,31.2%,21.1%,58%,7.6% (active),17.1%,65.2%,-23.4% (active),2.48% (active),
COc1cc(/C=C/C(=O)c2c(C)nc3ccccc3c2/C=C/c2ccc(C)cc2)cc(OC)c1OC,39.7%,34.7%,15.2%,54.3%,13.7%,28.6%,32.6%,4.36% (active),5.31% (active),
CCCCCCCCCCCCCCCCCCOc1ccccc1CC(=O)OCCC[N+](C)(C)C,87.7%,79%,36%,50.1%,67.5%,43.6%,98.5%,,,
N#Cc1c(N2CCNCC2)nc2sc3cc(Cl)c(Cl)cc3n2c1=N,112%,98.8%,93.2%,141%,102%,101%,115%,70.4%,,
Cc1cccc(Cc2cnc(NC(=O)c3ccc4nnsc4c3)s2)c1,82.7%,87.4%,92.9%,80.9%,70.3%,60.2%,106%,90.2%,,
O=[N+]([O-])c1ccc(OCCO)cc1,105%,92.8%,101%,117%,104%,93.1%,90.6%,,96.2%,
COc1ccc(-c2cc(-c3cc(OC)ccc3OC)nc(SCC(=O)c3ccccc3)c2C#N)cc1,89.6%,100%,93.7%,114%,91.6%,95.3%,93.9%,,111%,
CNC(=O)c1cc(Oc2cccc3nc(Nc4ccc(F)c(Cl)c4)ccc23)ccn1,90.8%,69.5%,60.4%,52.9%,75.3%,97%,60.4%,,60.3%,
N#CC1=C(c2ccc(Br)cc2)NC(SCC(=O)c2ccc(Br)cc2)NC1=O (stereo not drawn),98%,104%,109%,118%,109%,97.1%,80.1%,92%,,
Cc1nc2ccccc2c(/C=C/c2ccc(Cl)cc2)c1C(=O)/C=C/c1ccc(F)cc1,3.88% (active),29.9%,-10.2% (active),43.3%,3.87% (active),-10.1% (active),-4.11% (active),4% (active),,
CCN1CCN(c2nc(C)cc(NCc3cc(Nc4ccnc5cc(Cl)ccc45)ccc3F)n2)CC1,-49.7% (active),,44%,28.9%,16.9%,68.8%,15.6%,,-19.4% (active),17.1
O=C(/C=C/c1ccco1)c1ccc(Nc2nc(Nc3ccc(F)cc3)nc(Nc3ccc(Cl)cc3)n2)cc1,59.4%,75.5%,81.1%,84%,89.1%,80%,30.8%,-99.1% (active),,
COc1ccc(Cl)cc1NC(=O)C(Br)C(Br)C(=O)O (stereo not drawn),-24.7% (active),90.9%,59.3%,111%,78.7%,96.3%,86.6%,16.9%,,
O=C(N=c1oc2ccccc2cc1-c1cc2ccccc2[nH]1)c1ccc(Cl)cc1,101%,38.9%,80.3%,53.1%,6.82% (active),56.2%,69.6%,,24.7%,
COc1cc(/C=C2\C(=O)ON=C2C)cc(OC)c1OC,113%,97.8%,98.3%,104%,96.9%,91.5%,65%,102%,92.8%,
COc1cc(/C=N/n2c(CN3CCOCC3)nc3ccccc3c2=O)cc(OC)c1OC,113%,107%,101%,103%,103%,100%,81.8%,103%,104%,
Cc1ccc(C2SCC(=O)N2Cc2ccccc2)cc1 (stereo not drawn),100%,89.5%,94.8%,99.5%,100%,84.4%,109%,84%,79.2%,
C(=N\Nc1ncc(-c2cc3cc4c(cc3o2)OCO4)s1)/c1ccco1,90.8%,59.3%,38.9%,50.7%,11.1%,9.09% (active),71.1%,9.91% (active),17.5%,
COc1cc(/C=C/C(=O)N2CCN(C(=O)c3cc(OC)c(OC)c(OC)c3)CC2)ccc1OCCCN1C(=O)c2cccc3cccc(c23)C1=O,49.3%,114%,93.7%,97.5%,80.7%,72.9%,62.2%,49.6%,27.1%,
COc1cc(C2NC(=O)c3ccccc3N2)ccc1OCCCCCOc1c(OC)cc(C2=NOC(c3cc(OC)c(OC)c(OC)c3)C2)cc1OC (stereo not drawn),76.9%,50.6%,92.6%,100%,41.3%,89.2%,99.3%,24.6%,44.8%,
O=c1oc2ccccc2c(Cl)c1Cl,54.7%,106%,17.9%,94.3%,80.7%,83.4%,112%,37.5%,18.9%,
c1coc(-c2c3ccc(=[N+]4CCCCC4)cc-3oc3cc(N4CCCCC4)ccc23)c1,-80.4% (active),-66.5% (active),-75.4% (active),-93.3% (active),-95.9% (active),-82.9% (active),-66.3% (active),-43% (active),-50.1% (active),

# — PubChem BioAssay (NCI)
